In PubChem BioAssay (NCI) one finds growth data, which are given here for eight compounds.

Compounds without any hit were thinned out: in the full panel of roughly 83,000, 20% have a hit.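 Growth was measured after 48 h exposure to one concentration of compound in 96-well plates. Values under 10 count as active.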 Values without a mark were called inactive. Activity calls are given as the source filed them.

Common to all, as to experiment: NCI-60 one-dose screen, 48 h (100 = growth as untreated, 0 = no growth, -100 = all killed)
Common to all, as to conditions: 10 µM

Assay [1] has as its system HCT-15 colon.
For assay [2], the system named is HT29 colon.
Assay [3] has as its system SNB-75 CNS.
Assay [4] deals with SNB-19 CNS.
The subject of assay [5] is U251 CNS.
The test system of assay [6] is PC-3 prostate.
Assay [7] concerns SK-MEL-5 melanoma.
For assay [8], the system named is UACC-62 melanoma.
In assay [9] the test system is LOX IMVI melanoma.
For assay [10], the system named is SK-MEL-28 melanoma.
Assay [11] deals with SK-MEL-2 melanoma.
The test system of assay [12] is EKVX NSCLC.
Assay [13] relates to SN12C renal.
In assay [14] the test system is UO-31 renal.
For assay [15], the system named is TK-10 renal.
Assay [16] deals with ACHN renal.
Assay [17] concerns CAKI-1 renal.
Assay [18] relates to A498 renal.
For assay [19], the system named is CCRF-CEM leukemia.
Assay [20] deals with MOLT-4 leukemia.

For `Cc1ccc(/C=C(\C#N)n2nnc3c(F)cccc32)cc1`, the growth was 12.2% in assay [1]; 2.75% (active) in assay [2]; 17.9% in [3]; 23.6% in assay [4]; -26.1% (active) in assay [5]; 24.7% in [6]. Besides, the growth in assay [7] is -23.5% (active); in assay [8], 36.8%; in [9], -9.47% (active); in assay [10] it was 28.8%; in [11], 16.5%; in [12], 28.8%. In addition, the growth in assay [13] is 4.19% (active); in [14], 15.2%; in assay [15], 0.416% (active); in assay [16], 19.7%; in assay [17] it was 21.8%; in assay [18] it was 71.8%. In addition, the growth in [19] is 10.1%.
Turning to `C/C(=N\N=C\c1ccc(N(C)C)cc1)c1ccc2c(c1)Nc1ccccc1S2`, the growth in assay [1] was 22%; in [2], 52.5%; in assay [3], 69.6%; in assay [4], 63.1%; in assay [5] it was 29.4%; in assay [6], 54%. Further, the growth was 36.1% in [7]; 70.7% in assay [8]; 55% in [9]; 85.7% in [10]; 84.6% in assay [11]; 47.1% in [12]. For the same compound, the growth in assay [13] was 49.8%; in assay [14], 57.4%; in assay [15] it was 70.6%; in assay [16] it was 50.8%; in assay [17], 56.5%; in assay [18], 86.4%. In addition, the values for the growth in assay [19] and in [20] were 59.5% and 34.3%, respectively.
For the compound `CC1(C)CC[C@]2(C(=O)N3CCOCC3)CC[C@]3(C)C(=CC[C@@H]4[C@@]5(C)CC[C@H](NCO)C(C)(C)[C@@H]5CC[C@]43C)[C@H]2C1`, the growth was -83% (active) in assay [1]; -60.8% (active) in [2]; -93.2% (active) in assay [3]; -95.8% (active) in assay [4]; -88.7% (active) in [5]; -61.6% (active) in [6]. Moreover, the growth in assay [7] was -97.6% (active); in assay [8] it was -93.9% (active); in assay [9], -83.8% (active); in assay [10], -98.9% (active); in [11], -82% (active); in assay [12], -87.8% (active). The growth in assay [13] is -91% (active); in assay [14], -100% (active); in assay [15] it was -82% (active); in assay [16], -100% (active); in assay [17], -96.2% (active); in assay [18], -91.5% (active). For the same compound, the growth in assay [19] was -33.8% (active).
Regarding `COc1ccccc1NCc1ccc(CO)n1-c1ccc(C)cc1`, the growth in [1] was 96.7%; in assay [2] it was 102%; in assay [3], 80.2%; in [4] it was 94.9%; in [5] it was 96.1%; in [6], 80.2%. In addition, the growth in assay [7] is 100%; in assay [8], 83.8%; in assay [9], 86.5%; in assay [10], 106%; in [11], 104%; in assay [12], 98.9%. Also, the growth in [13] is 86.8%; in [14] it was 60.3%; in assay [15] it was 107%; in [16], 93.3%; in assay [17], 79.9%; in assay [18] it was 123%. The growth in assay [19] is 86.3%.
In the case of `CCOC(=O)c1sc(N/N=C(\C)c2ccc3c(c2)Nc2ccccc2S3)nc1C`, the growth in assay [1] is 5.74% (active); in assay [2], 30%; in assay [3], 97.7%; in [4], 49.7%; in assay [5], 27.3%; in [6] it was 21.9%. Moreover, the growth was 20.8% in assay [7]; 32.4% in [8]; -58.4% (active) in assay [9]; 39.1% in assay [10]; 10.7% in assay [11]; 26.1% in [12]. Moreover, the growth in assay [13] was 51.3%; in assay [14], 29.4%; in assay [15], 36.8%; in assay [16], 16.9%; in assay [17], 32.2%; in [18], 30.6%. Besides, the growth in assay [19] was 32.4%; in [20], 14.8%.
In the case of `O=C(Nc1ccc(Cl)c(C(F)(F)F)c1)c1cncc(C#Cc2cnc3ccc(N4CCOCC4)nn23)c1`, the growth in [1] was 15.8%; in [2] it was 8.82% (active); in assay [3], -1.28% (active); in assay [4] it was -10.8% (active); in assay [5], 20.2%; in assay [6], 23.4%. In addition, the growth in assay [7] is 4.01% (active); in assay [8] it was -10.3% (active); in assay [9] it was -48.9% (active); in assay [10], 0.817% (active); in assay [11] it was -33.8% (active); in assay [12], 19.2%. Besides, the growth in assay [13] was 6.18% (active); in [14], -33.6% (active); in assay [15], 23.8%; in assay [16], -35% (active); in assay [17], 9.84% (active); in [18], -19.3% (active). Also, the growth in assay [19] is 37.5%; in [20], 0.617% (active).
In the case of `O=C(Cn1cc(CSc2nnc3oc4ccccc4n23)nn1)Nc1cccc(Cl)c1`, the growth was 62.4% in [1]; 82.3% in assay [2]; 51% in assay [3]; 74.5% in assay [4]; 70.6% in assay [5]; 50.4% in [6]. The growth was 58.3% in assay [7]; 49.6% in assay [8]; 58.3% in assay [9]; 81.5% in assay [10]; 55.6% in [11]; 57.6% in assay [12]. Further, the growth is 76.5% in [13]; 55.3% in assay [14]; 79.3% in assay [15]; 66.7% in assay [16]; 59.8% in assay [17]; 106% in [18]. The growth in [19] is 50.6%.
For the compound `O=C(Nc1nc2ccc([N+](=O)[O-])cc2s1)Nc1ccccc1I`, the growth in [1] was 1.19% (active); in assay [2], 1.95% (active); in assay [3], -1.46% (active); in assay [4], 10.5%; in assay [5], 2.73% (active); in [6], 9.44% (active). The growth in assay [7] is -78.5% (active); in assay [8], 3.63% (active); in assay [9], 9.2% (active); in [10] it was 15.8%; in assay [11], -21.6% (active); in assay [12], -8.48% (active). The growth in [13] is 1.18% (active); in [14], 0.855% (active); in [15] it was 10.8%; in assay [16], -0.408% (active); in assay [17], -19.5% (active); in [18], -8.67% (active). Also, the figures for the growth in assay [19] and in [20] were 3.88% (active) and 1.39% (active), respectively.
